Screening data deposited in PubChem by National Center for Advancing Translational Sciences (NCATS).
Pol eta inh-1 = inhibitors of human DNA polymerase eta. Q9Y253. recombinant Pol eta, fluorescent DNA replication assay. Potency, µM (series often up to 114 µM), inactives show at the top dose activity change, negative = inhibition, hits mostly inhibitors. 390,000 tested, 1.2% active. AID 588591; further: potency means the concentration at half of the fitted maximal effect; on the % scale 0 is the no-effect control and ±100 the full control effect
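Fluorescent replication assay: 50 nM final substrate added after a 15 min room-temperature compound preincubation with 10 nM enzyme. Signal taken at 0 min and again at 10 min.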
GLS inhibitor = blocks human kidney-isoform glutaminase activity. O94925. GLS enzymatic activity, qHTS titration. Potency, µM (top dose mostly 45.5 µM), inactives show at the highest dose activity change, negative = inhibition, most hits filed as inhibitors. 410,000 tested, 0.21% active; further: potency means the concentration at half of the fitted maximal effect; on the % scale 0 is the no-effect control and ±100 the full control effect
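hKGA in 45 mM KH2PO4 (pH 8.2), 0.02% Tween-20 with compound, then 1mM L-Glutamine (stock as added) plus glutamate oxidase/HRP/Amplex red coupling mix. Fluorescence read initially and after 30 min at RT; signal change reflects glutamate formation.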
Pol kappa inh-1 = DNA polymerase kappa (human) inhibition | 400,000 tested, 0.53% active | Potency, µM (series often up to 107 µM), for the others: at the top dose activity, negative = inhibition, hits mostly inhibitors | Q9UBT6 | purified Pol kappa, fluorescent DNA synthesis assay, 10 min; further: potency means the concentration at half of the fitted maximal effect; on the % scale 0 is the no-effect control and ±100 the full control effect
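Pol kappa 10 nM + cpd, 15 min RT; start w/ substrate 50 nM final; fluorescence kinetic read, 0 and 10 min. Neg ctrl: buffer, no enzyme.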
Pol iota inh = inhibitors of human DNA polymerase iota | Pol iota fluorescent replication assay, 10 min | Potency, µM (titrated, usually from 115 µM), without a hit: top-dose activity, negative = inhibition, actives largely listed as inhibitors | AID 588590 | Q9UNA4 | 390,000 tested, 1% active; further: potency means the concentration at half of the fitted maximal effect
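Pol iota at 10 nM preincubated 15 min with compounds at room temperature; reaction started with fluorescent substrate, 50 nM final. Fluorescence read kinetically at 0 and 10 min; buffer-only wells as negative control.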
Pol beta inh-1 = DNA polymerase beta (human) inhibition | Pol beta primer extension/strand displacement, fluorescence kinetic | Potency, µM (series often up to 114 µM), without a hit: at the top dose activity change, negative = inhibition, usual class: inhibitors | 340,000 tested, 1.3% active | AID 485314; further: potency means the concentration at half of the fitted maximal effect; on the % scale 0 is the no-effect control and ±100 the full control effect
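Homogeneous kinetic assay of primer extension and strand displacement by 10 nM Pol beta, preincubated 15 min at room temperature with compound before 50 nM substrate (final) was added. Read at 0 and 10 min; four-parameter Hill fit.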
GCN5L2 inh-1 = inhibitors of human GCN5L2 histone acetyltransferase. Potency, µM (titrated, usually from 58.9 µM), for inactives: at the highest dose activity change, negative = inhibition, most hits filed as inhibitors. Q92830. 390,000 tested, 0.21% active. GCN5L2 HAT assay, ThioGlo1 CoA-SH fluorescence; further: potency means the concentration at half of the fitted maximal effect; on the % scale 0 is the no-effect control and ±100 the full control effect
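ThioGlo1-coupled HAT assay: 20nM GCN5L2, 70uM acetyl-CoA, 75uM H3(1-25) peptide, pH 7.5. Fluorescence read at 340/540nm at start and after 20 min at room temperature.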
Pol beta inh-2 = Human Pol beta inhibitor hit validation. shares compounds with Pol beta inh-1. Pol beta primer extension/strand displacement, fluorescence kinetic. Potency, µM, usual class: inhibitors. 250 tested, 87% active. AID 540280; calls by dose curve; further: potency means the concentration at half of the fitted maximal effect
Klenow inh = Klenow polymerase inhibition, pol beta selectivity check; shares compounds with Pol beta inh-1; Klenow exo- polymerase counter-screen, fluorescent DNA substrate; activity change, negative = inhibition, % at 57.1 µM; 250 tested, under 10 active
HIV RT inh = counter-screen for DNA polymerase beta inhibitors: HIV-1 RT inhibition; HIV-1 RT polymerase activity, counter-screen; AID 540301; 250 tested, under 10 active; activity % (negative = inhibition, positive = activation), % at 57.1 µM; shares compounds with Pol beta inh-1
GCN5L2 inh-2 = confirmation of human GCN5L2 histone acetyltransferase inhibitors. shares compounds with GCN5L2 inh-1. GCN5L2 HAT, ThioGlo1 CoA fluorescence, 20 min. Potency, µM, most hits filed as inhibitors. 140 tested, 70% active. AID 588347
Pol iota confirm = Inhibitors of human DNA polymerase iota, confirmation; Pol iota primer extension, TAMRA/BHQ fluorescence; 1,500 tested, 77% active; Potency, µM, actives largely listed as inhibitors; shares compounds with Pol kappa inh-1; AID 720496; further: potency means the concentration at half of the fitted maximal effect
Pol kappa inh-2 = confirmation of human DNA polymerase kappa inhibitors; purified Pol-kappa, fluorescent strand-displacement substrate; AID 720501; shares compounds with Pol eta inh-1; 920 tested, 76% active; Potency, µM, usual class: inhibitors; further: potency means the concentration at half of the fitted maximal effect
Pol eta inh-2 = Pol eta (human) inhibition, cherry-pick confirmation | 2,600 tested, 64% active | Pol eta primer extension, TAMRA/BHQ fluorescence, 10 min | Potency, µM, usual class: inhibitors | shares compounds with Pol eta inh-1; further: potency means the concentration at half of the fitted maximal effect
An asterisk follows results filed as active; u = inconclusive; x = no result shown; [ ] = remark or other dose. Only some compounds are listed: those with a hit (about 2.4% of all), similar ones and a draw of the others. Unless noted, the call rests on the fitted dose curve; in most records, active means well fitted curve in the direction sought with a large enough effect; inconclusive means small, poorly fitted or top-dose-only effect, or another doubt; inactive means no such curve, though single readings can be large; an effect the other way counts as inactive or inconclusive.

SMILES	Pol eta inh-1	GLS inhibitor	Pol kappa inh-1	Pol iota inh	Pol beta inh-1	GCN5L2 inh-1	GCN5L2 inh-2	others
COC(=O)c1scc(S(C)(=O)=O)c1-n1cccc1	-9.6%	-13.9%	6.3%	185.0%	2.6%	0.6%	x
Cc1ccc(SCC(=O)c2ccc(CC(=O)O)s2)cc1	50.1µM*	0.0%	u	u	11.2µM*	-22.7%	x	Pol beta inh-2=31.6*;Klenow inh=-6.5;HIV RT inh=-15.2;Pol eta inh-2=75.7*
COc1cc(OC)c2c(c1O)OC(c1ccccc1)CC2=O (stereo not given)	12.6µM*	-20.7%	25.1µM*	12.6µM*	1.41µM*	-4.5%	x	Pol beta inh-2=2.51*;Klenow inh=-16.7;HIV RT inh=39.5;Pol iota confirm=u;Pol eta inh-2=67.5*
O=C(/C=C/c1ccc([N+](=O)[O-])cc1)c1ccco1	3.6%	-1.7%	-0.6%	u	1.0%	-2.8%	x
C[N+]1(CC(=O)c2ccc3ccccc3c2)CCOCC1	x	x	1.7%	38.9%	x	x	x
Cc1ccc(/C=C/c2nc3ccccc3c(=O)[nH]2)cc1	1.7%	-1.7%	-6.0%	20.7%	-2.7%	-6.9%	x
Cc1cc(C)c2c(=O)[nH]c(SCC(=O)Nc3ccccc3)nc2n1	9.5%	0.2%	-10.4%	-1.6%	1.2%	-5.8%	x
Cc1nc2nc(-c3cccs3)cn2nc1C	-11.3%	0.7%	4.0%	35.0%	-20.3%	u	36.3*
CCn1c(CSc2nc3ccccc3s2)nnc1SCC(=O)c1ccc(O)c(O)c1	u	20.5%	u	35.5µM*	4.47µM*	-8.3%	x	Pol beta inh-2=2*;Klenow inh=-32.7;HIV RT inh=u;Pol iota confirm=37.7*;Pol eta inh-2=u
C[C@H]1C(=O)N(S(=O)(=O)c2ccc([N+](=O)[O-])cc2)[C@H]1c1ccc(F)cc1	x	x	14.3%	5.0%	x	x	x
CCOc1ccc(C(=O)c2ccccc2C(=O)O)cc1OCC	-10.4%	9.4%	-2.9%	16.6%	17.1%	-1.7%	x
O=Nc1c(O)[nH]c2c(Cl)c(Cl)ccc12	x	x	-7.4%[12 µM]	x	x	12.2%	x
Cc1c2cnn(CC(=O)Nc3c(F)c(F)cc(F)c3F)c(=O)c2c(C)n1Cc1ccccc1F	39.8µM*	4.0%	44.7µM*	17.8µM*	6.31µM*	12.6µM*	20.4*	Pol beta inh-2=6.31*;Klenow inh=-33.1;HIV RT inh=-6.0;Pol iota confirm=29.9*;Pol eta inh-2=60.1*
Cc1nc(C)c(C(=O)Nc2nc3c(C)cccc3s2)o1	25.1µM*	-15.2%	39.8µM*	u	17.8µM*	-17.8%	x	Pol beta inh-2=31.6*;Klenow inh=-5.0;HIV RT inh=4.8;Pol iota confirm=u;Pol eta inh-2=47.8*
Cc1cc(C)cc(NC(=O)CCn2cnc3ccccc3c2=O)c1	7.3%	-4.5%	-8.5%[60.1 µM]	-26.5%	u	-0.8%	x
